# KCNH2 3.1 block: qHTS for Inhibitors of KCHN2 3.1: Mutant qHTS; Potassium voltage-gated channel subfamily H member 2, brain isoform KCNH2 3.1 (human); U2OS KCNH2 3.1, thallium flux FluxOr; stronger effect = lower value; activity change, % (tested at about 1.8 µM); 340,000 compounds, 0.95% hits;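 active = maximum activity change below -70%; inconclusive = maximum activity change from -70% to -50%; inactive = maximum activity change above -50%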;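 note: thallium influx rate constant from kinetic fluorescence after stimulation buffer; % is set by controls: 0 for no effect and ±100 for the full control effect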
#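 FluxOr-based Tl+ influx in U2OS cells transduced with KCNH2 3.1 virus; rate constants normalized to DMSO controls.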
# LDHA block: qHTS assay for inhibitors of human lactate dehydrogenase; 480,000 compounds, 0.15% hits; activity change, % (values are at about 110 or 230 µM); purified LDHA, NADH/diaphorase-resazurin fluorescence; stronger effect = lower value; in the data active = activity change below about -30%; inconclusive = mostly about -25% to -30%;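 note: plate controls were DMSO wells for no effect and wells without enzyme for full effect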
#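 Enzyme activity of human lactate dehydrogenase 5 (2 nM; 0.06 mM NADH, 0.2 mM pyruvate, 5 min, RT) is measured via a resazurin/diaphorase fluorescence readout of residual NADH.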
# KCNH2 WT inh: qHTS for Inhibitors of KCHN2 3.1: Wildtype qHTS; Voltage-gated inwardly rectifying potassium channel KCNH2 (Homo sapiens), Q12809; U2OS, BacMam KCNH2, thallium flux FluxOr; stronger effect = lower value; activity change, % at 1.84 µM; 340,000 compounds, 0.37% hits;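 active = maximum activity change below -70%; inconclusive = maximum activity change between -70% and -50%; inactive = maximum activity change above -50%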; note: % is set by controls: 0 for no effect and ±100 for the full control effect
#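 U2OS cells were transduced with wild-type KCNH2 virus (2.03 x 10^8 / mL) for 4 h at room temperature, then cultured overnight at 37 C. Thallium flux was read with FluxOr dye. Rate constants were normalized to DMSO controls.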
# BCR signal inh: qHTS Assay to Find Inhibitors of Chronic Active B-Cell Receptor Signaling; Potency, µM (top dose mostly 46.1 µM), inactives show top-dose activity change, negative = inhibition, actives largely listed as inhibitors; ABC-DLBCL IkBa-CBG/CBR reporter, luminescence ratio, 4 h; AID 493014, 2011; 340,000 compounds, 0.05% hits; active = well fitted inhibition curve with a large enough effect in the signal ratio, with a control signal flat, not every such curve was filed as active; inconclusive = small, poorly fitted or top-dose-only effect, or effect the other way, or a change in a side signal; the % refers to the signal ratio;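 note: potency is the fitted concentration of half-maximal effect; plate controls were basal doxycycline-induced cells for no effect and cells given 10 µM MG132 for full effect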
#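 Cell line TMD8 (human ABC DLBCL), stably expressing tet-inducible CBG68-IkBa fusion and CBR; IMDM/0.5% FBS; cpd up to 46 uM; dox induction, 4 h, 37C/5% CO2; dual luminescence; green/red ratio; MG132 control.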
# 12-LOX inh: Primary qHTS assay for inhibitors of human arachidonate 12S-lipoxygenase (ALOX12): Round 2; Polyunsaturated fatty acid lipoxygenase ALOX12 (Homo sapiens), P18054; purified 12hLO, xylenol orange hydroperoxide absorbance; Potency, µM (series often up to 108 µM), without a hit: at the top dose activity change, negative = inhibition, usual class: inhibitors; 580,000 compounds, 1.1% hits; active = well fitted inhibition curve with a large enough effect; inconclusive = small, poorly fitted or top-dose-only effect, or another doubt; inactive = no such curve, though single readings can be large or run the other way; note: potency is the fitted concentration of half-maximal effect; % is set by controls: 0 for no effect and ±100 for the full control effect
# Target sequence (P18054 whole entry, looked up): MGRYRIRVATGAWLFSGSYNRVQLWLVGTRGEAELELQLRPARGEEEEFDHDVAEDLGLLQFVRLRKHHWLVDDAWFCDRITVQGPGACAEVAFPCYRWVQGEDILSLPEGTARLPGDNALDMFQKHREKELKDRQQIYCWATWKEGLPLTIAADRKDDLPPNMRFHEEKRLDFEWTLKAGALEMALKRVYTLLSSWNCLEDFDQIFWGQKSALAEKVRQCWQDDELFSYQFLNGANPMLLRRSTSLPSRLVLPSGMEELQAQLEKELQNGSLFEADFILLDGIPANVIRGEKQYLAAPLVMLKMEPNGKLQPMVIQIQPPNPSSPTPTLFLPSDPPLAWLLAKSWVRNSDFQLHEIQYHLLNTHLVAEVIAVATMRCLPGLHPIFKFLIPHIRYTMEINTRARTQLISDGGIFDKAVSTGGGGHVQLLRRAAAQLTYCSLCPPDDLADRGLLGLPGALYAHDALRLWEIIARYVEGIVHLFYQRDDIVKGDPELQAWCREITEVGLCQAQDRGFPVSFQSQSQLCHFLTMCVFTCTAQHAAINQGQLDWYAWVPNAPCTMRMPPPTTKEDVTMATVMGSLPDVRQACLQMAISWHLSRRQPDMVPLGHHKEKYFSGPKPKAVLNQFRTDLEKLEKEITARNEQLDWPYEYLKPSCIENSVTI
#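 Hydroperoxide product was detected by ferrous iron/xylenol orange as the 573 to 405 nm absorbance ratio. Arachidonic acid at 40 uM (final) was turned over for 30 min at room temperature by 150 nM human 12hLO, pH 7.0 Hepes buffer, after 15 min compound preincubation.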
# ClpP mod: qHTS Assay for Activators of ClpP | ATP-dependent Clp protease proteolytic subunit (Bacillus subtilis (strain 168)), P80244 | purified B. subtilis ClpP, FRET peptide cleavage, 20 min | Potency, µM (doses to about 57.5 µM), for inactives: at the top dose activity change, negative = active | 340,000 compounds, 1.9% hits | AID 651965, 2013; active = well fitted falling curve with a large enough effect; inconclusive = small, poorly fitted or top-dose-only effect; inactive = no such curve, though single readings can be large or run the other way; note: potency is the fitted concentration of half-maximal effect; the source files actives as falling curves though it sought activators and does not explain the sign; nearly all actives have a fitted effect of over 65% in size
#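 ClpP 10 microg/mL final, pH 8 Tris/KCl buffer with BSA, glycerol, Tween-20; compound pinned in; FRET-FV substrate; RT 20 min; Ex320/Em430; ΔFRET vs ADEP 5.8 microM, DMSO, no enzyme.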
# Active calls of the source: *; ? = inconclusive; . = no result given; [ ] = dose if it differs, or a comment. A selection: hits, their analogues and other compounds. The true share with any hit is near 3%.
SMILES,KCNH2 3.1 block,LDHA block,KCNH2 WT inh,BCR signal inh,12-LOX inh,ClpP mod
c1ccc(CCNc2cnccn2)cc1,-2.4,-7.0,0.6,1.5%,8.5%,3.7%
COc1ccccc1NS(=O)(=O)c1ccc2nc(CCl)[nH]c2c1,-6.9,5.8,-5.3,-6.6%,-10.9%,.
O=C(CN1CCN(c2ccccc2F)CC1)c1ccc(O)c(O)c1,-1.7,25.8,-5.6,-1.7%,?,.
O=C1c2ccccc2NC2(CCCCC2)N1N=C1CCCCC1,6.6,-5.2,-0.3,-5.1%,-4.9%,17.8µM*
C[C@H]1CN([C@@H](C)CO)S(=O)(=O)c2ccc(/C=C/c3ccccc3)cc2O[C@H]1CN(C)C(=O)NC1CCCCC1,17.7,1.1,-7.4,.,0.0%,35.5µM*
COc1ccc(CCC(=O)NCC(O)COCc2ccc(OC)cc2)cc1 (stereo not drawn),.,-4.0,.,.,15.7%,.
O=C(COC(=O)c1cccs1)c1ccc(OC(=O)c2ccco2)cc1,.,-6.0,.,.,2.8%,.
COc1ccc(-c2cccc(-c3nc4ccc(Cl)cn4c3NC3CCCCC3)c2)cc1,2.5,0.4,-6.4,3.8%,7.08µM*,?
C1=C(c2ccc(-c3ccccc3)cc2)Nc2ncnn2C1c1ccco1 (stereo not drawn),-13.0,-1.3,-12.5,?,2.9%,15.8µM*
CC1=C(C)CS(=O)N(S(=O)(=O)c2ccc(Cl)cc2)C1 (stereo not drawn),10.2,-3.5,-8.4,?,39.8µM*,0.2%
CC(=O)c1c[nH]c2cc(C#N)ccc12,.,12.1,.,.,-26.5%,.
C=CCNC(=O)/C(C#N)=C/c1ccc(SC)cc1,5.1,-5.9,-4.2,?,-4.3%,25.1µM*
COc1ccc2c(c1)c(=O)oc1cc(OCC(=O)NC3CCCCC3)ccc12,2.1,0.9,-1.2,0.8%,?,8.91µM*
CCCCCC1CCC(c2ccc(C(=O)CCN(C)C)cc2)CC1 (stereo not drawn),.,4.4,.,.,7.94µM*,.
CCC(C)(C)NC(=O)Nc1cc(Cl)ccc1OC,-80.9*,-4.5,1.3,4.0%,-8.6%,2.2%
CC1=C(C(=O)c2ccccc2)C(c2ccc(Br)cc2)NC(=O)N1 (stereo not drawn),.,-20.8,.,.,?,.
N#Cc1ccc(OCC(O)CN2CCN(c3ncc(C(F)(F)F)cc3Cl)CC2)cc1 (stereo not drawn),-100.5*,0.4,?,-9.5%,-13.9%,.
O=C(Nc1cccc2ccccc12)O[C@@H]1CO[C@H]2[C@@H]1OC[C@@H]2NC(=S)Nc1ccc(Cl)cc1,.,.,.,.,35.5µM*,.
O=C(O)/C(=C\C=C\c1ccco1)NC(=O)c1ccccc1,.,8.5,.,.,1.58µM*,.
COc1ccc(CCNc2oc(COc3ccccc3)nc2C#N)cc1,11.9,-5.6,0.3,-2.0%,-11.0%,-1.8%
COc1ccc(NC(=O)c2cc3sccc3n2Cc2ccc(F)cc2)cc1OC,-2.3,-0.4,-249.1*,-8.2%,28.8%,-11.4%
CCCCNC(=O)c1cc2c(=O)n3cccc(C)c3nc2n(Cc2ccncc2)c1=N,-12.0,-0.7,-8.4,10.8%,-12.9%,3.55µM*
O=[S+]([O-])(C1CC1)N1C2CCC1CN(c1ccc(C(F)(F)F)cc1)C2,.,.,.,.,3.5%[6.33 µM],.
CS(=O)(=O)N1C[C@H]2CCN(C(=O)c3c(F)cccc3F)C[C@H]21,.,.,.,.,10.6%,.
Cc1ccc(S(=O)(=O)N(C)CC(=O)Nc2ccccc2OC(F)(F)F)cc1,.,-22.5,.,.,?,.
SMILES,KCNH2 3.1 block,LDHA block,KCNH2 WT inh,BCR signal inh,12-LOX inh,ClpP mod
Cc1ccc2c(c1)-c1cc(C)nn1C(c1sccc1C)N2 (stereo not drawn),2.2,3.2,-155.3*,7.9%,0.0%,15.8µM*
COc1cccc(-c2cncnc2NCCc2c[nH]c3ccc(OC)cc23)c1,.,.,.,.,4.7%,.
CC(=O)Nc1cc(C(=O)c2ccccc2)ccc1N1CCOCC1,5.4,-2.0,1.0,-17.6%,-3.1%,35.5µM*
CCc1c(C(=O)NC(C)c2ccc(OC)c(OC)c2)csc1C (stereo not drawn),.,6.2,.,.,?,.
CCOc1ccc(CN2CCC(n3nccc3NC(=O)c3ccccc3OC)CC2)cc1,-12.2,-5.0,-154.2*,0.4%,-0.4%,-3.5%
O=C(Nc1c(C(=O)N2CCOCC2)oc2ccccc12)c1cccc([N+](=O)[O-])c1,3.3,-3.2,6.0,?,-28.1%,-3.1%
O=C(CSc1nc2ccc(NC(=O)c3ccc(Br)cc3)cc2s1)NC1CC1,.,9.9,.,.,-22.6%,.
Nc1nc(Cl)cc(N2CCC(c3cc(-c4ccc(Cl)cc4)n[nH]3)CC2)n1,-74.4*,8.2,0.8,?,6.8%,-0.7%
COc1ccc(C(CCNCc2ccccc2)c2ccc(F)cc2)cc1 (stereo not drawn),-75.4*,-6.7,-15.5,-4.4%,-17.1%,-0.4%
COc1ccc(C2CC(=O)N3CN(Cc4ccccc4)CSC3=C2C#N)c(OC)c1 (stereo not drawn),.,54.9,.,.,5.62µM*,.
O=C1c2ccccc2NC(c2ccc(-c3cccc(F)c3)o2)N1O (stereo not drawn),.,0.6,.,?,35.5µM*,.
COc1ncccc1-c1nnn(-c2ccccc2Br)n1,.,0.4,.,.,28.2µM*,-2.0%
N#Cc1ccccc1-c1ccc(C(=O)O)o1,.,-1.9,.,.,?,.
CCN1CCc2c(C#N)c(N3CCCCC3)nc(N3CCOCC3)c2C1,20.0,-2.6,21.4,-2.6%,0.0%,8.91µM*
O=C1C(=Cc2cccc(O)c2O)SC(=S)N1CCCN1CCOCC1,5.9,6.9,-8.0,.,6.31µM*,-1.4%
CCN1CCN(C(c2ccc(C(F)(F)F)cc2)c2ccc3cccnc3c2O)CC1 (stereo not drawn),-9.7,7.3,-0.1,-15.7%,8.91µM*,-1.6%
Cc1ccc(SC[C@H](c2ccccc2)N2CCN(CC(C)C)CCC2=O)cc1,.,0.1,.,5.4%,9.8%,-0.2%
CC(C)Cc1cnc(-c2ccccc2)[nH]1,.,.,.,.,2.9%[176 µM],.
Cc1ccc(CN2CCN(Cc3c(C)nn(-c4ccc(F)cc4)c3C)CC2CCO)o1 (stereo not drawn),-6.0,-2.7,3.7,10.5%,-6.5%,0.8%
CCOC(=O)c1cc(-c2ccc(OC(F)F)cc2)nc2nc(SC)[nH]c(=O)c12,-15.2,-3.1,4.3,17.8%,-4.0%,.
CCc1nnc(C(=O)Nc2cccc(C(=O)N3CCOCC3)c2)s1,.,3.7,.,.,11.2%,.
COc1ccc(Nc2cc(C(=O)NCCCN3CCOCC3)c3ccccc3n2)cc1,-7.4,-4.8,-0.4,13.7%,-0.6%,0.7%
Cc1ccc(S(=O)(=O)N2CCN(CC(O)CN3CCOCC3)CC2)cc1 (stereo not drawn),2.6,-5.1,-15.6,-2.0%,?,-2.9%
CN(Cc1cccnc1)C1CCCc2ccccc21 (stereo not drawn),.,.,.,.,17.4%[176 µM],.
CS(=O)(=O)N1CCN(C(=O)C2c3ccccc3Oc3ccccc32)CC1,-185.1*,2.9,34.4,8.5%,0.0%,-2.1%
Cc1ccc2oc(C(=O)Nc3ccccc3Cl)cc(=O)c2c1,.,7.7,.,.,-7.8%,.

# Screens as filed in PubChem.
